# Measured values as given in ChEMBL document CHEMBL1201862, “PubChem BioAssay data set” (2004).
# Hit rate of the full screen: of about 400,000 compounds, about 2,100 (0.53%) were called active. About 14% were inconclusive and are not listed. How the calls were made is not given here. The list comes from a sample in which actives are over-represented; it also holds similar structures and randomly drawn compounds.
# Target: Ataxin-2 (Homo sapiens) (UniProt Q99700)
# Experiment: qHTS for Inhibitors of ATXN expression.
# Format: functional
# Ataxin-2 (Homo sapiens), sequence (Q99700 whole entry): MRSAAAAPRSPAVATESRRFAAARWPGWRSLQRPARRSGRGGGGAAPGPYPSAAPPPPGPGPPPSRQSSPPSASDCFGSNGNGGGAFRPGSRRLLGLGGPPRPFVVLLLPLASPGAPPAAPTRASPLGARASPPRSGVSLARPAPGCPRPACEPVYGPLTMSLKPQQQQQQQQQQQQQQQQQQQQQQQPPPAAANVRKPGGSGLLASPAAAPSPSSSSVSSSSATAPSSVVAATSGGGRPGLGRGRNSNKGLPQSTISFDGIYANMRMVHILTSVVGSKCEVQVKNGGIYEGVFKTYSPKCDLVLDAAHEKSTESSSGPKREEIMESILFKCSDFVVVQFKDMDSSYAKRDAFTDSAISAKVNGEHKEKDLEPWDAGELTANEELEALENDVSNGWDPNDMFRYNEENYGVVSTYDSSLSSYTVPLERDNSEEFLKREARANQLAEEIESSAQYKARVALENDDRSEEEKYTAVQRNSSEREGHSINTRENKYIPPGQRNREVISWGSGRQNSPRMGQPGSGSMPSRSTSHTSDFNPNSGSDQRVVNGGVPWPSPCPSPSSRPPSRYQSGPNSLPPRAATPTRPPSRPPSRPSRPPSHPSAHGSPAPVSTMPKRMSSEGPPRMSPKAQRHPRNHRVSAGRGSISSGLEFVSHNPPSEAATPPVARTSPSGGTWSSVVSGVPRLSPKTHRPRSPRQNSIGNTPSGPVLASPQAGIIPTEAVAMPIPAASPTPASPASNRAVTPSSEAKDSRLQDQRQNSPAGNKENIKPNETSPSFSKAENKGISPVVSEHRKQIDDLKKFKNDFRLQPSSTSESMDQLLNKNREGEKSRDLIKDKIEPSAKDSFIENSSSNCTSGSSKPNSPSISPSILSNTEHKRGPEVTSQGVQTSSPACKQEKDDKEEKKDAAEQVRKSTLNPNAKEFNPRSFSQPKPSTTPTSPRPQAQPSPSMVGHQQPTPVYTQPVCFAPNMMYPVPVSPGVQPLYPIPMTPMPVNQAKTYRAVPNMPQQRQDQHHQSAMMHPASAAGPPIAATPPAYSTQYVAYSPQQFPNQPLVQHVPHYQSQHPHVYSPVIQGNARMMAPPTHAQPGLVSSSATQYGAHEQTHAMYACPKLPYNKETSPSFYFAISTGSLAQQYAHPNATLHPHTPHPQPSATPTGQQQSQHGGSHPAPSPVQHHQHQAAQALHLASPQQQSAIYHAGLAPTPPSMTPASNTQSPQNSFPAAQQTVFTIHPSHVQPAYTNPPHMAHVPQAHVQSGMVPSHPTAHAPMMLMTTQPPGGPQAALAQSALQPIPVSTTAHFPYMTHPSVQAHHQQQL
row,SMILES,Potency
1,C[C@@H]1CN([C@H](C)CO)S(=O)(=O)c2ccc(C#Cc3ccccc3F)cc2O[C@@H]1CN(C)C(=O)Cc1ccccc1,25.1 µM (active)
2,Cc1cc(C)cc(NC(S)=NCCN(C2CCCCC2)C2CCCC2)c1,39.8 µM (active)
3,COc1ccc2c(c1)C(=O)N(c1ccc(C)cc1C)C(=O)C2,35.5 µM (active)
4,Cc1cc(C)n(-c2nnc(Cl)c3ccccc23)n1,39.8 µM (active)
5,CNC(=O)c1cc(NC(=O)CCn2nc(-c3ccccc3)c3ccccc3c2=O)ccc1OC,inactive
6,CC1(C)C(=O)Nc2ccccc2N1C(=O)COC(=O)Cc1ccc(Cl)c(Cl)c1,inactive
7,CCCOc1ccc(-c2nn(-c3ccccc3)cc2/C=C2\SC(N)=NC2=O)cc1,inactive
8,COCCNc1cc(C)nc2cc(-c3ccc(C)cc3)nn12,inactive
9,Cc1ccc(CCNC(=O)C[S+]([O-])Cc2nc(-c3cccs3)oc2C)cc1 (centres undefined),inactive
10,Nc1cc(-c2ccccc2)nn1Cc1ccccc1,inactive
11,COc1cccc(CNCCc2c[nH]c3ccccc23)c1OCc1ccccc1F,28.2 µM (active)
12,C/C(=N\c1ccc(C)cc1C)c1sc2ccccc2c1O,inactive
13,CC(=O)Oc1ccc2ccc(=O)oc2c1,inactive
14,COc1ccc(CNC(=O)COC(=O)c2ccc(OCC3CCCO3)cc2)cc1 (centres undefined),inactive
15,COc1ccc(C(=O)N/N=C/c2sc3ccccc3c2O)cc1,inactive
16,CCCCC(=O)N/N=C/c1ccc(-c2ccc([N+](=O)[O-])cc2)o1,inactive
17,N#Cc1sc2nc(C3CC3)cc(-c3ccc(Cl)cc3)c2c1N,inactive
18,O=C(CN1CCN(C(=O)c2c(F)cccc2F)CC1)Nc1ccccc1C(F)(F)F,inactive
19,Cc1cc(Sc2nc(NC(C)(C)C)nc(N3CCOCC3)n2)nc(Cl)n1,inactive
20,O=C(COc1ccccc1C(=O)NCc1ccncc1)Nc1ccc(Br)cc1,inactive
21,COC(=O)c1ccc(CSc2nc(C(F)F)cc(C)c2C#N)o1,inactive
22,CC1=CC(=Nc2c(C)n(C)n(-c3ccccc3)c2=O)C=C(C)C1=O,35.5 µM (active)
23,CCOC(=O)C1CCN(C(=O)Cn2c(=O)c3cccn3c3cccnc32)CC1,inactive
24,C=COC(=O)c1sc2nc(C)cc(C)c2c1N,inactive

row,SMILES,Potency
1,CNc1nc(NCC2CCCCC2)c2sccc2n1,12.6 µM (active)
2,COC(=O)N1C(=O)[C@@](c2ccccc2)(C2CCCC2)N1C(=O)OC,17.8 µM (active)
3,COc1ccc(/C(C)=N/Nc2nc3ccccc3n3cnnc23)cc1OC,inactive
4,Cc1nc2ccccc2nc1OCC(=O)Nc1ccc(F)cc1,inactive
5,OC(C#CCN1CCCC1)(c1ccccc1)c1cccnc1 (centres undefined),inactive
6,COc1ccc(-n2nc3ccc(N)cc3n2)cc1,inactive
7,COC(=O)Cn1c2ccccc2c2nc3ccccc3nc21,inactive
8,O=S(=O)(NCCc1ccc(F)cc1)c1cccc2cccnc12,inactive
9,Sc1nnc(-c2ccco2)n1-c1ccc(Br)cc1,inactive
10,COc1cccc(C2C=C(c3cccs3)Nc3ncnn32)c1OC (centres undefined),inactive
11,Cc1nn(-c2ccccc2)c(C)c1/C=N/NC(=O)CSc1nc2ccccc2c(=O)n1-c1ccc(Br)cc1,12.6 µM (active)
12,COc1ccccc1-c1cc(SC)c(C#N)c(=O)o1,35.5 µM (active)
13,CNS(=O)(=O)c1ccc2c3c(cccc13)C(=O)N2,inactive
14,COc1ccc([C@H]2C[C@@H](O)[C@H](n3cc(COC(=O)c4ccccc4)nn3)CN2CC2CCCCC2)cc1,28.2 µM (active)
15,COc1cccc(NC(=O)/C(C#N)=C/c2ccc(-c3ccc(C)cc3)o2)c1,inactive
16,CC(NC(=O)c1cc2c(=O)n3ccccc3nc2n(C(C)C)c1=N)c1ccccc1 (centres undefined),inactive
17,CCN1CCN(Cc2c(O)ccc3cc(-c4ccc(OC)cc4)c(=O)oc23)CC1,inactive
18,Cc1nc2nc(-c3ccccc3)cn2nc1C,inactive
19,COc1ccc(Cl)cc1NC(=O)Cn1c(=O)n(CCCC(=O)NCCc2ccc(OC)c(OC)c2)c(=O)c2ccccc21,39.8 µM (active)
20,CC(C)(C)c1cc(C(=O)NN)n(Cc2ccc(F)cc2)n1,inactive
21,O=C(NC1CCCC1)c1cc2c(=O)n3ccccc3nc2s1,inactive
22,Cc1ccc(NC(=O)N(CCC#N)Cc2ccccc2)cc1,inactive
23,CC(=O)NCc1ccc(C(=O)CCl)s1,16.8 µM (active)
24,Cc1ccc(C(=O)Nc2cccc(-c3nc(CNC(=O)c4ccc5ccccc5n4)c(C)o3)c2)s1,inactive

row,SMILES,Potency
1,C[C@]12c3[nH]c4ccc(Cl)cc4c3CCN1C(=O)[C@@H](CC(=O)NCc1cccc(C(F)(F)F)c1)C[C@@H]2C(=O)N1CCCCC1,35.5 µM (active)
2,O=C(NCc1ccco1)C1CCC(N2C(=O)C3C4CCC(C4)C3C2=O)CC1 (centres undefined),inactive
3,c1cc2cc(CNc3nc(NCC4CC4)nc4ccsc34)ccc2o1,25.1 µM (active)
4,COCCNc1nc2c(-c3cccc(C(F)(F)F)c3)nnn2c2ccccc12,inactive
5,COc1ccccc1-c1cc(C(F)(F)F)nc(S(=O)(=O)CCCC(=O)NCc2ccc(F)cc2)n1,26.7 µM (active)
6,COc1ccc(C2CC(c3cccs3)=NN2c2ccccc2)cc1 (centres undefined),inactive
7,CCOC(=O)c1c(CSc2ccc(CC)cc2)oc2ccc(O)c(CN(C)C)c12,22.4 µM (active)
8,CCN1C(=O)CC(C(C)C)N(C2CCCC2)c2nc(Nc3ccc(C(=O)NC4CCN(C)CC4)cc3OC)ncc21 (centres undefined),22.4 µM (active)
9,COc1ccc(OC(F)(F)F)cc1CC1(C)C(=O)Nc2ccc(-c3ccsc3)cc21 (centres undefined),39.8 µM (active)
10,Cc1cccn2c(=O)c3cc(C(=O)NCc4cccnc4)c(=N)n(CC4CCCO4)c3nc12 (centres undefined),inactive
11,Cc1ccc(CNc2nc(NCC3CC3)nc3ccsc23)c(C)c1,39.8 µM (active)
12,COc1ccc(-c2cc3ccc(O)cc3oc2=O)cc1,inactive
13,COc1ccc(CCNC(=O)C(=O)NCc2ccc(Cl)cc2)cc1OC,inactive
14,O=C(N/N=C/c1cc(Br)c(O)c(Br)c1)c1cc2c(ccc3ccccc32)o1,inactive
15,Cc1ccc(Nc2nc(-c3ccncc3)cs2)cc1,inactive
16,Cc1cccn2c(=O)c3cc(C(=O)NC(C)c4ccccc4)c(=N)n(CCOCCO)c3nc12 (centres undefined),inactive
17,Cc1ccc(Cl)cc1-n1c(=O)c2sc3ccccc3c2n(CC(=O)NC2CCCC2)c1=O,11.2 µM (active)
18,CCOC(=O)c1c(-c2ccccc2)oc2ccc(OCC(O)CNCCN(C)C)cc12 (centres undefined),inactive
19,CCn1ccnc1CN1CCc2c([nH]c3ccccc23)C1CC(C)C (centres undefined),inactive
20,CN(C)c1ccc(/C=C/c2nc3ccccc3c(=O)n2CCO)cc1,inactive
21,COc1cc(C(=O)NCCCNc2nc3cc(C)c(C)cc3cc2C#N)cc(OC)c1OC,inactive
22,Cc1ccc(C(=O)N/C(=C\c2ccc(Br)cc2)c2n[nH]c(S)n2)cc1,25.1 µM (active)
23,CCOc1cc(/C=C(\C#N)c2nc(-c3cccs3)c(NC(C)=O)s2)ccc1O,inactive
24,Oc1ccc(-c2nccc(-c3ccc(Cl)cc3)n2)cc1,inactive

row,SMILES,Potency
1,CN(C)CCCNC(=O)C[C@H]1C[C@H](C(=O)N2CCOCC2)[C@@]2(CCC3CCCC3)c3[nH]c4cc(-c5ccco5)ccc4c3CCN2C1=O,35.5 µM (active)
2,Cc1cccc(C2=NN(c3ccccc3)[C@@H](C(=O)N3CCOC3=O)[C@@H]2c2ccc(F)cc2)c1,inactive
3,CCCCn1/c(=N\C(=O)c2ccco2)c(C(=O)OCC)cc2c(=O)n3cccc(C)c3nc21,inactive
4,CC(C)NC(=O)COCc1cc(-c2ccc3c(c2)OCO3)on1,inactive
5,CCN(CC)CCNc1ccc(C)c2sc3ccc(O)cc3c(=O)c12,33.6 µM (active)
6,Cn1c(N)c(C(=O)COC(=O)c2ccccc2C(=O)c2ccc(Cl)c([N+](=O)[O-])c2)c(=O)n(C)c1=O,20 µM (active)
7,Cc1cccn2c(=O)c3cc(C(=O)O)n(C)c3nc12,inactive
8,Cc1nc2ccccc2c2oc(C(=O)N3CCC(N4CCCCC4)CC3)cc12,5.62 µM (active)
9,O=C(CCS(=O)(=O)c1ccccc1)N(CCCN1CCOCC1)c1nc2ccccc2s1,39.8 µM (active)
10,Cc1ccc(/N=C/c2nc(/C=C/c3cccc([N+](=O)[O-])c3)oc2O)cc1,39.8 µM (active)
11,Cc1ccc(C(=O)COC(=O)c2cccc(NC(=O)c3ccc(Cl)cc3Cl)c2)cc1,35.5 µM (active)
12,CC1(S(=O)(=O)O)CC(=O)c2ccccc2C1=O (centres undefined),inactive
13,CCCCCN1C(C(=O)c2ccccc2)=C(NC(=O)c2ccc(OC)c(OC)c2)c2ccccc2S1(=O)=O,inactive
14,O=C(N/N=C/c1ccc([N+](=O)[O-])o1)c1cc2ccccc2o1,10 µM (active)
15,CC(CCc1ccco1)NC(=O)Cn1ncc2c(=O)oc3ccccc3c21 (centres undefined),inactive
16,CCN(CC)C(=O)c1ccc2c3c(cccc13)C(=O)N(CCc1ccc(OC)c(OC)c1)C2=O,28.2 µM (active)
17,Cc1cc(F)ccc1S(=O)(=O)Nc1ccc2c(c1)CCCN2C(=O)c1cccs1,39.8 µM (active)
18,Cc1cnc(-n2ncc(C(=O)N3CCN(C(C)C)CC3)c2-c2ccco2)nc1-c1ccc(F)cc1,inactive
19,Cc1ccc(-n2cc(CNCCCn3cccn3)c(-c3cccc(C)c3)n2)cc1,20 µM (active)
20,CCCC(=O)NCCc1nc2cc([N+](=O)[O-])ccc2n1C,inactive
21,CC1CCCc2sc3ncn(N)c(=N)c3c21 (centres undefined),inactive
22,CCN(C(=O)COC(=O)/C=C/c1ccc2c(c1)OCO2)c1c(N)n(Cc2ccccc2)c(=O)[nH]c1=O,inactive
